These results are taken from PubChem BioAssay (NCI).

Compounds without any hit were thinned out: in the full panel of roughly 83,000, 20% have a hit.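 Single-dose data. Exposure time 48 hours. Values below 10 considered active.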 A number with no mark means an inactive call. The source made the active and inactive calls.

In the first experiment the test system is CCRF-CEM leukemia. The experiment is described as follows: NCI-60 one-dose screen, 48 h (100 = growth as untreated, 0 = no growth, -100 = all killed). Particulars: 10 µM unless noted.
In the case of `COc1cc(/C=N/N(C)C)ccc1O`, the growth was 94.5%.
The same measure, in the same setting: the result for `CC(=O)Nc1ccc2c(c1)c(NC(C)=O)nn2C(=O)Nc1ccc(Cc2ccccc2)cc1` reads 89.8%.
On the same count and under the same terms, the result for `CC(C)(C)n1cc(-c2ccnc(NCCNS(=O)(=O)c3ccccc3)c2)c(-c2cccc(O)c2)n1` reads 46.5%.
Still for that read-out and setting: the result for `CN1C2CCC1/C(=C\c1ccc(Cl)cc1)C1=C2[C@@H](c2ccc(Cl)cc2)C(C#N)=C(N)O1` (some centres undefined) reads 77.2%; that for `O=[N+]([O-])c1cccc(-c2nc3sccn3c2-c2ccnc(NCCCNS(=O)(=O)c3cccc(F)c3)n2)c1`, 3.04% (active).

A further experiment has as its system MOLT-4 leukemia. The description is as above. The following applies: 10 µM unless noted.
With `COc1ccc(-c2csc(NC(=O)CN3CCN(c4cc5c(cc4F)c(=O)c(C(=O)O)cn5C4CC4)CC3)n2)cc1`, the growth was 24.2%.
On the same count and under the same terms, to `O=C(O)c1ccc(=O)[nH]n1` belongs 89%; to `COc1ccc(-c2cc(NC(=O)Nc3ccc(O)cc3)no2)cc1`, 19.2%.
Same read-out and setting: the result for `CCN(CC)CCCNc1cc(OC)cc2nc3cc(Cl)ccc3nc12` reads -26.2% (active); that for `Clc1nc(Cl)c2c3c(sc2n1)CCCC3`, -27.8% (active); that for `CNCCCn1c2c(c3ccc([N+](=O)[O-])cc3c1=O)C(=O)c1cc(OC)cnc1-2`, -10.9% (active).
The same measure, in the same setting: to `C=C1CC2(OC1=O)C(=O)Nc1ccccc12` (centres undefined) belongs 18.7%; to `CN1CCN(Cc2ccc(NC(=O)c3cncc(C#Cc4c(N)ncc5ccc(C#N)cc45)c3)cc2C(F)(F)F)CC1`, -21.3% (active).
In the case of `O=C1O[C@H]([C@H](O)CO)C(O)=C1O`, the growth is 107%.
Still for that read-out and setting: to `COC(=S)SCN(CSC(=S)OC)c1ccc(Cl)cc1` belongs 81.7%; to `Cc1ccc(/C=C2\Oc3cc(OCC(=O)c4ccc(Cl)cc4)ccc3C2=O)cc1`, 102%; to `CCN(C(=O)CN1CCN(c2cc3c(cc2F)c(=O)c(C(=O)O)cn3C2CC2)CC1)c1nc(-c2ccc(OC)cc2)cs1`, 70.6%.
Same read-out and setting: the result for `OC(c1cc(-c2ccccc2)nc2ccc(Cl)cc12)C1CCCCN1` (centres undefined) reads 27.5%; that for `CC#CC#Cc1cccc(=O)o1`, 64.9%.
The same measure, in the same setting: the result for `CNCc1cccc2c1OCCOCCOCCN(C)S(=O)(=O)c1ccc(cc1)-c1cnc(N)c(n1)C(=O)N2` reads 0.352% (active); that for `CCCCCCCCCCCCCCCCCCSC1=CC(=O)C(OC)=C(OC)C1=O`, 91.9%.
For the compound `CC1=C(C)C(=O)OC([C@](C)(O)[C@]2(O)CC[C@@]3(O)[C@@H]4C[C@H]5O[C@]56CC=CC(=O)[C@]6(C)[C@H]4CC[C@]23COC(=O)c2ccc(C)o2)C1` (some centres undefined), the growth was 4.89% (active).
The same measure, in the same setting: to `O=C1C[C@H](Sc2nc(-c3ccc(F)cc3)cc(C(F)(F)F)n2)[C@H]2CO[C@@H]1O2` belongs 78.3%; to `C=C1CC[C@@H]2[C@](C)(COC(C)=O)[C@H](OC(C)=O)CC[C@@]2(C)[C@@H]1CC(Nc1ccc(S(=O)(=O)Nc2nc(C)cc(C)n2)cc1)C1=CCOC1=O` (some centres undefined), 24.6%; to `COc1ccc(S(=O)(=O)NCCNc2nccc(-c3c(-c4cccc([N+](=O)[O-])c4)nc4sccn34)n2)cc1`, 60.7%.
For the compound `O=C(Nc1ccc(Nc2cc(Nc3ccccc3)ncn2)cc1)Nc1cc(C(F)(F)F)ccc1F`, the growth is 63.6%.
For the compound `COc1ccc(/C=C/C(=O)c2c(O)c(C)c(O)c3c2OC2=CC(O)=C(C(C)=O)C(=O)[C@]23C)cc1`, the growth was -27.9% (active).
For `C=C(C[n+]1ccccc1)[C@@H]1CC[C@]2(C(=O)OC)CC[C@]3(C)[C@H](CC[C@@H]4[C@@]5(C)CC[C@H](O)C(C)(C)[C@@H]5CC[C@]43C)[C@@H]12`, the growth is 101%.
The same measure, in the same setting: the result for `CCCCCCCCCCCCNC(=O)[C@H]1CSC(c2ccc(OC)c(F)c2)N1` (some centres undefined) reads -66.9% (active); that for `COc1ccccc1N1CCN(CCn2c(=O)c3c(c4ccccc4n3C)n(C)c2=O)CC1`, 88.1%.
For `CC(C)[C@H]1COC(=O)N1[C@@H]1C(=O)N([C@@H](CCC(=O)N2CCN(C3CCCC3)CC2)C(=O)N[C@@H]2CCCc3ccccc32)[C@@H]1/C=C/c1cccc(Br)c1`, the growth was 17.9%.
On the same count and under the same terms, the result for `Cc1nc2nc(N)nc(N)c2nc1C` reads 118%; that for `COc1cnc2c(c1)C(=O)c1c-2n(CCCBr)c(=O)c2cc([N+](=O)[O-])ccc12`, 7.84% (active).
On the same count and under the same terms, the result for `COc1ccc(-n2cc(-c3ccccc3)c3c(SCC(=O)N/N=C/c4ccc([N+](=O)[O-])cc4)ncnc32)cc1` reads 108%; that for `O=C(O)c1cn(C2CC2)c2cc(N3CCN(Cc4nc5c(cnn5-c5ccc([N+](=O)[O-])cc5)c(=O)[nH]4)CC3)c(F)cc2c1=O`, 99.4%.
Same read-out and setting: the result for `CCOC(=O)c1cnc2ccc(OC)cc2c1Nc1cccc(S(=O)(=O)NC)c1` reads 99.2%; that for `CCN(CC)CCCC(C)NCCCNc1cccc2cccnc12` (centres undefined), 94.1%.
With `COc1ccc(C/C(C)=C(\c2ccc(Cl)cc2)c2ccc(OCCN3CCCCCC3)cc2)cc1`, the growth is 58.7%.
Same read-out and setting: to `C=C1C(=O)O[C@H]2[C@H]1CC/C(Cn1cc(Cn3ccc4cc(Cl)ccc43)nn1)=C\CC[C@@]1(C)O[C@@H]21` belongs -22.1% (active).
On the same count and under the same terms, the result for `COc1cc(/C=N/N(C)C)ccc1O` reads 89.7%; that for `CC(=O)Nc1ccc2c(c1)c(NC(C)=O)nn2C(=O)Nc1ccc(Cc2ccccc2)cc1`, 93.6%.
Regarding `CC(C)(C)n1cc(-c2ccnc(NCCNS(=O)(=O)c3ccccc3)c2)c(-c2cccc(O)c2)n1`, the growth was 38.2%.
For `CN1C2CCC1/C(=C\c1ccc(Cl)cc1)C1=C2[C@@H](c2ccc(Cl)cc2)C(C#N)=C(N)O1` (some centres undefined), the growth is 57.6%.
As to `O=[N+]([O-])c1cccc(-c2nc3sccn3c2-c2ccnc(NCCCNS(=O)(=O)c3cccc(F)c3)n2)c1`, the growth is -34.4% (active).
